Screening results (PubChem)
BAZ2B block = qHTS Assay for Inhibitors of BAZ2B; Bromodomain adjacent to zinc finger domain protein 2B (Homo sapiens), Q9UIF8; AlphaScreen BAZ2B-H3K14Ac peptide displacement; Potency, µM (titrated, usually from 114 µM), without a hit: top-dose activity change, negative = inhibition, usual class: inhibitors; 360,000 compounds, 4.4% hits; AID 504333, 2011; further: on the % scale 0 is the no-effect control and ±100 the full control effect; nearly all actives have a fitted effect of over 60% in size
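AlphaScreen luminescence quantifies BAZ2B engagement of H3K14Ac peptide; the protein and biotinylated peptide are both at 50 nM final, buffer PBS pH 7.4 with 0.01% Tween-20, all steps at room temperature.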
Sfp inh = qHTS Assay for Inhibitors of Bacillus subtilis Sfp phosphopantetheinyl transferase (PPTase); Potency, µM, inactives show largest response in the series, negative = inhibition, usual class: inhibitors; 4'-phosphopantetheinyl transferase ffp (Bacillus subtilis), Q9F4F7; 310,000 compounds, 3.5% hits; Biochemical Sfp PPTase activity, qHTS;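 further: the enzyme is Sfp with the accession as filed and its product quenches rhodamine fluorescence; 0% = enzyme reaction without inhibitor and -100% = no enzyme wells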
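Reaction rates are the 30-min fluorescence difference (ex 525, em 598 nm) in wells containing 15 nM Sfp, 5 uM rhodamine-CoA and 12.5 uM BHQ-2-YbbR at pH 7.6 with 10 mM MgCl2.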
TDP1 block = qHTS Assay for Inhibitors of Tyrosyl-DNA Phosphodiesterase (TDP1) | recombinant TDP1, AlphaScreen DNA substrate cleavage | Tyrosyl-DNA phosphodiesterase 1 (Homo sapiens), Q9NUW8 | Potency, µM (highest dose often 130 µM), for the others: at the top dose activity change, negative = inhibition, actives largely listed as inhibitors | 350,000 compounds, 0.28% hits; further: on the % scale 0 is the no-effect control and ±100 the full control effect; nearly all actives have a fitted effect of over 40% in size
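Tdp1 1 nM final; 15 min RT w/ cpd; substrate 15 nM, 5 min; beads 10 ug/ml, 10 min; AlphaScreen read. Neg ctrl: no enzyme.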
HP1b chromo inh = HTS for Inhibitors of HP1-beta Chromodomain Interactions with Methylated Histone Tails; Chromobox protein homolog 1 (Homo sapiens), P83916; AlphaScreen HP1-beta / biotin-H3K9me3 peptide binding; Potency, µM (titrated, usually from 114 µM), without a hit: at the highest dose activity change, negative = inhibition, usual class: inhibitors; 390,000 compounds, 0.56% hits; AID 540317, 2011; further: nearly all actives have a fitted effect of over 70% in size
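HP1-beta protein (50 nM final) preincubated 30 min at room temperature with biotinylated H3(1-18)K9me3 peptide (50 nM) in PBS pH 7.4, 0.01% Tween-20, then compound added for 30 min. AlphaScreen streptavidin donor/nickel chelate acceptor beads (10 ug/mL final), 30 min dark, luminescence read.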
G9a inh = qHTS Assay for Inhibitors of Histone Lysine Methyltransferase G9a. Histone-lysine N-methyltransferase EHMT2 (Homo sapiens), Q96KQ7. G9a H3K9 monomethylation, AlphaScreen, 2 h. Potency, µM (highest dose often 102 µM), inactives show at the top dose activity, negative = inhibition, usual class: inhibitors. 350,000 compounds, 8.8% hits; further: on the % scale 0 is the no-effect control and ±100 the full control effect; nearly all actives have a fitted effect of over 75% in size
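AlphaScreen detection with an anti-monomethyl H3K9 antibody quantified product after a 2 h room-temperature reaction containing 500 nM biotinylated H3K9 peptide, 20 µM SAM and 20 nM enzyme, which had been preincubated 15 min with compound.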
JMJD2A Tudor inh = qHTS Assay for Inhibitors of JMJD2A-Tudor Domain; Potency, µM (series often up to 114 µM), for inactives: at the top dose activity change, negative = inhibition, actives largely listed as inhibitors; AlphaScreen JMJD2A-Tudor / H3K4me3 peptide binding; AID 504339, 2011; 390,000 compounds, 4.4% hits; further: on the % scale 0 is the no-effect control and ±100 the full control effect; nearly all actives have a fitted effect of over 50% in size
* = called active by the depositor; ! = not confirmed by another sample; [ ] = remark or other dose. Most compounds without a hit are left out; they make up all but 12% or so of the library. The call rests on the fitted dose curve; in most records, active means well fitted curve in the direction sought with a large enough effect; inconclusive means small, poorly fitted or top-dose-only effect, or another doubt; inactive means no such curve, though single readings can be large; an effect the other way counts as inactive or inconclusive. Potency means the concentration at half of the fitted maximal effect.

`CC1CN(C(=O)CCC(=O)NCc2cccc(Cl)c2)c2ccccc2S1` (stereo unspecified) gave BAZ2B block 2.5%, TDP1 block -1.0%, HP1b chromo inh 23.8%, G9a inh -22.9%[59 µM] and JMJD2A Tudor inh -4.7%.
Screening O=[N+]([O-])c1ccc(SCCc2ccncc2)cc1 returned BAZ2B block 50.1µM*, Sfp inh 50.1µM*, TDP1 block 10.3%, HP1b chromo inh inconclusive, G9a inh 11.2µM* and JMJD2A Tudor inh 50.1µM*!.
For Cc1nc(C)c(C(=O)O)c(-c2ccsc2)c1C(=O)O the results were BAZ2B block -5.0%, Sfp inh 5.3%, HP1b chromo inh 10.1%, G9a inh 50.1µM* and JMJD2A Tudor inh -15.2%.
For O=C(NCc1ccccc1)C1CCCN(c2cnccn2)C1 (stereo unspecified) the results were BAZ2B block inconclusive, Sfp inh 8.6%, TDP1 block 3.4%, HP1b chromo inh 43.1%, G9a inh -1.0% and JMJD2A Tudor inh -13.7%.
Screening S=c1[nH]nc(COc2ccccc2)n1/N=C/c1ccccc1Cl returned BAZ2B block -21.9%, Sfp inh inconclusive, HP1b chromo inh -1.2%, G9a inh 2.24µM* and JMJD2A Tudor inh 56.2µM*.
For CC(C)C(=O)Nc1cccc(NC(=S)NC(=O)c2ccccc2Cl)c1 the results were BAZ2B block -22.1%, Sfp inh 4.2%, TDP1 block 2.0%, HP1b chromo inh 33.6%, G9a inh -49.9%[59 µM] and JMJD2A Tudor inh -30.2%.
For CC(C)(C)c1csc(NC(=O)Cn2cnc3ccccc3c2=O)n1 the results were BAZ2B block 0.6%, Sfp inh 20µM*, TDP1 block 4.1%, HP1b chromo inh inconclusive, G9a inh inconclusive and JMJD2A Tudor inh inconclusive.
Cc1ccc(S(=O)(=O)/N=C(/c2ccccc2)N2CCOCC2)c(C)c1 was read as BAZ2B block -19.2%, Sfp inh 17.3%, TDP1 block 3.1%, HP1b chromo inh 24.1%, G9a inh 1.5% and JMJD2A Tudor inh -7.7%.
`Cc1nc2scc(-c3ccco3)c2c(=O)n1/N=C/N(C)C` gave BAZ2B block -0.7%, Sfp inh 12.6µM*, TDP1 block -4.7%, HP1b chromo inh 23.1%, G9a inh -38.5%[12.7 µM] and JMJD2A Tudor inh -23.0%.
For c1ccc2c(c1)ncn2CCCCOc1ccc2c(c1)CCC2 the results were BAZ2B block 28.2µM*, Sfp inh 31.6µM*, TDP1 block 11.7%, HP1b chromo inh 70.8µM*, G9a inh 8.91µM* and JMJD2A Tudor inh 2.82µM*.
Screening COc1ccc(-c2nn(-c3ccccc3)cc2C=O)cc1[N+](=O)[O-] returned BAZ2B block -1.5%, Sfp inh 15.7%, TDP1 block -5.4%, HP1b chromo inh 32.6%, G9a inh -8.3% and JMJD2A Tudor inh -11.0%.
Screening Cc1ccc2c(c1)Oc1ccc(NC(=O)CCl)cc1C(=O)N2 returned BAZ2B block -15.7%, Sfp inh 11.1%, TDP1 block 2.5%, HP1b chromo inh 31.1%, G9a inh -2.6% and JMJD2A Tudor inh -13.3%.
COC(=O)NC(/C=C/c1ccco1)[C@@]1(C(=O)OC)CCCC1=O (stereo partly specified) was read as Sfp inh -9.5% and TDP1 block -0.5%[21 µM].
`Cc1cc(C)nc(N/N=C/c2cc(Br)ccc2O)n1` gave BAZ2B block -19.3%, Sfp inh 6.7%, TDP1 block 11.2%, HP1b chromo inh 45.9%, G9a inh 11.1% and JMJD2A Tudor inh -32.4%.
COc1ccc(NC(=O)CCCNC(=O)c2ccc(Cl)cc2)cc1S(=O)(=O)N1CCOCC1 was read as HP1b chromo inh 20.5% and JMJD2A Tudor inh -12.8%.
`Cc1ccc(C(=O)NCC(=O)OCC(=O)NCCc2ccccc2)s1` gave BAZ2B block inconclusive, Sfp inh 9.4%, TDP1 block -11.0%, HP1b chromo inh -7.6%, G9a inh -9.3% and JMJD2A Tudor inh 50.1µM*.
For COc1ccc(-c2sc(Nc3ccccc3)n[n+]2-c2ccc(F)cc2)c(C)c1C the results were BAZ2B block inconclusive, Sfp inh -3.4%, HP1b chromo inh -3.0%, G9a inh inconclusive and JMJD2A Tudor inh inconclusive.
`O=[N+]([O-])c1ccc(S(=O)(=O)NN=CCCc2ccccc2)cc1` gave HP1b chromo inh 11.1% and JMJD2A Tudor inh -26.0%.
Screening S=C(Nc1ccc2c(c1)OCO2)Nc1ccccc1Cl returned BAZ2B block -16.7%, Sfp inh 17.8µM*, TDP1 block 0.0%, HP1b chromo inh 33.9%, G9a inh inconclusive and JMJD2A Tudor inh -14.0%[11.4 µM].
Cc1ccc(OCC(=O)N/N=C/c2cccnc2)cc1C was read as BAZ2B block 3.3%, Sfp inh 15.5%, TDP1 block 4.0%, HP1b chromo inh 9.2%, G9a inh -1.7%[12.7 µM] and JMJD2A Tudor inh -12.7%.
C=C1N[C@]2(C(=O)COC(C)=O)[C@@H](C[C@H]3[C@@H]4CCC5=CC(=O)C=C[C@]5(C)[C@H]4[C@@H](O)C[C@@]32C)O1 was read as Sfp inh -1.0% and G9a inh -1.8%[12.7 µM].
CNc1cc2c(Nc3cccc(Br)c3)ncnc2cn1 was read as Sfp inh -1.2% and TDP1 block -8.9%.
Screening Cc1ccc2nc(N(CCN3CCOCC3)C(=O)CCS(=O)(=O)c3ccccc3)sc2c1 returned BAZ2B block 3.7%, TDP1 block -0.7%, HP1b chromo inh 26.3%, G9a inh 8.8%[0.501 µM] and JMJD2A Tudor inh -29.5%.
COCc1cc(=O)[nH]c(=S)[nH]1 was read as BAZ2B block -30.3%, Sfp inh 12.6µM*, TDP1 block 0.0%, HP1b chromo inh 17.4%, G9a inh 4.47µM* and JMJD2A Tudor inh 12.6µM*.
`CCCCc1nc2c(c3c1C[C@H](C)OC3)CN(C(=O)c1cccnc1)CC2` gave Sfp inh 10.3% and TDP1 block -0.2%[12.3 µM].
Screening COc1cc(OC)c(OC)cc1CN1CCN(c2ccc(F)cc2)CC1 returned BAZ2B block 50.1µM*, Sfp inh 0.3%, HP1b chromo inh inconclusive, G9a inh 28.2µM* and JMJD2A Tudor inh 44.7µM*.
CCN1C(=O)[C@H]2[C@@H](c3ccc(C)cc3)N3C(=O)N(c4cccc(F)c4)C(=O)[C@@]3(C)[C@H]2C1=O was read as BAZ2B block 5.5%, Sfp inh 4.1%, HP1b chromo inh 36.0% and JMJD2A Tudor inh -2.2%.
For CCN(CC)S(=O)(=O)c1cccc(-c2n[nH]c(=S)n2Cc2ccccc2)c1 the results were BAZ2B block -36.0%, Sfp inh -23.0%, TDP1 block 2.4%, HP1b chromo inh 37.3%, G9a inh 0.891µM* and JMJD2A Tudor inh inconclusive.
